DT40 TDP1 no CPT: qHTS for Inhibitors of human tyrosyl-DNA phosphodiesterase 1 (TDP1): qHTS in cells in absence of CPT; DT40 Tdp1-/- hTDP1 cells, no CPT, ATP luminescence, 48 h; Potency, µM (doses to about 46.2 µM), hits mostly inhibitors; hit rate 15% among 420,000; AID 686978, 2013; further: nearly all actives have a fitted effect of over 55% in size
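DT40 Tdp1-/-;hTDP1 cells, no CPT (DMSO vehicle only), 400 cells/well; compounds pin-transferred; ≥48 hr, 37 °C; CellTiter-Glo 30 min RT dark, luminescence read.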
TDP1 cell CPT: qHTS for Inhibitors of human tyrosyl-DNA phosphodiesterase 1 (TDP1): qHTS in cells in presence of CPT; chicken DT40 Tdp1-/-;hTDP1 cells + 20 nM CPT, ATP luminescence, 48 h; Potency, µM (titrated, usually from 46.2 µM), most hits filed as inhibitors; hit rate 12% among 420,000; further: nearly all actives have a fitted effect of over 55% in size
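Chicken DT40 Tdp1-/- cells stably complemented with human TDP1 were seeded at 400 cells/well in medium containing 20 nM camptothecin, exposed to pin-transferred compounds, and grown at 37 °C for at least 48 hr. Viability was read as ATP luminescence.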
TDP1 inh: qHTS Assay for Inhibitors of Tyrosyl-DNA Phosphodiesterase (TDP1). recombinant TDP1, AlphaScreen DNA substrate cleavage. Potency, µM (doses to about 130 µM), actives largely listed as inhibitors. hit rate 0.28% among 350,000. AID 485290, 2010; further: nearly all actives have a fitted effect of over 40% in size
Target sequence (Q9NUW8 whole entry, looked up): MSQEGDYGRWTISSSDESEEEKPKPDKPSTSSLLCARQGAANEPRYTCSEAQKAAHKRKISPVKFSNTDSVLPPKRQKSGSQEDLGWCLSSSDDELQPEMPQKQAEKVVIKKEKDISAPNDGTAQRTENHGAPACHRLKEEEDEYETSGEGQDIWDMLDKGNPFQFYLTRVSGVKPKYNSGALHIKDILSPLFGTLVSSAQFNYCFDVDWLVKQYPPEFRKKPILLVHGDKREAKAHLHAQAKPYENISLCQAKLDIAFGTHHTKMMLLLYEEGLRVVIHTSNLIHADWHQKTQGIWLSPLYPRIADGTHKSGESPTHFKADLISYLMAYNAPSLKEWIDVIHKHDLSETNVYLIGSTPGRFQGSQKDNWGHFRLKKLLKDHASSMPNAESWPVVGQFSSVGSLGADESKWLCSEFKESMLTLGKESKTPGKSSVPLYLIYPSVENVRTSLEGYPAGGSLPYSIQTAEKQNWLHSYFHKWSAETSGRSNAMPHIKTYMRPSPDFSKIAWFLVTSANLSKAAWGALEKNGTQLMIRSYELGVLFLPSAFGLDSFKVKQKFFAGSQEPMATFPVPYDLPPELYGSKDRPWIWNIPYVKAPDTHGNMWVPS
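Enzyme-compound mixtures sat 15 min at room temperature, followed by a 5 min reaction with 15 nM final substrate and 10 min with AlphaScreen beads. Recombinant human Tdp1 was used at 1 nM final.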
ClpP mod: qHTS Assay for Activators of ClpP | purified B. subtilis ClpP, FRET peptide cleavage, 20 min | Potency, µM (highest dose often 57.5 µM) | hit rate 1.9% among 340,000 | AID 651965, 2013; active means well fitted falling curve with a large enough effect; inconclusive means small, poorly fitted or top-dose-only effect; inactive means no such curve, though single readings can be large or run the other way; further: the source files actives as falling curves though it sought activators and does not explain the sign; nearly all actives have a fitted effect of over 65% in size
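FRET quenching reversal measured ClpP activation: 10 microg/mL B. subtilis ClpP at pH 8 with the FRET-FV decapeptide, read at 430 nm after 320 nm excitation. The 20-min minus 0-min signal was scaled between DMSO/no-enzyme wells and ADEP (5.8 microM final).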
Hits are given with their value; [ ] = another dose, or the depositor's remark. Sampled rows, rich in hits. Any-hit rate of the full collection: about 17%. Unless noted, the call rests on the fitted dose curve; in most records, active means well fitted curve in the direction sought with a large enough effect; inconclusive means small, poorly fitted or top-dose-only effect, or another doubt; inactive means no such curve, though single readings can be large; an effect the other way counts as inactive or inconclusive.

For C/C(=N\NC(=O)c1c(Br)c(C)nn1C)c1ccc(NC(=O)C(C)Oc2ccc(Cl)cc2C)cc1 (stereo not drawn) the results were DT40 TDP1 no CPT inconclusive, TDP1 cell CPT inconclusive, TDP1 inh inactive and ClpP mod inactive.
For CC(=O)c1ccc(N2CCN(C(=O)CCS(=O)(=O)c3ccc4c(c3)NC(=O)CS4)CC2)cc1 the results were DT40 TDP1 no CPT inconclusive, TDP1 cell CPT 18.4µM, TDP1 inh inactive and ClpP mod inactive.
Screening O=S(=O)(O)CCCS(=O)(=O)O returned DT40 TDP1 no CPT inactive and TDP1 cell CPT inactive.
C/C(=N/NC(=O)c1ccc2c(c1)OCO2)c1ccc(Br)s1 was read as DT40 TDP1 no CPT inactive, TDP1 cell CPT inactive, TDP1 inh inactive and ClpP mod inactive.
Screening c1ccc2c(c1)ncn2CCn1cnc2ccccc21 returned DT40 TDP1 no CPT inactive, TDP1 cell CPT inactive and ClpP mod inactive.
`O=C(CN(c1ccccc1Cl)S(=O)(=O)c1ccccc1)NC1CC2CCC1C2` (stereo not drawn) gave DT40 TDP1 no CPT inconclusive, TDP1 cell CPT inconclusive and ClpP mod inactive.
Screening CCCc1nc2ccccc2c(=O)n1NC(=O)c1c(O)c2cccc3c2n(c1=O)CCC3 returned DT40 TDP1 no CPT 16µM, TDP1 cell CPT inconclusive, TDP1 inh inactive and ClpP mod inactive.
`CCCN(C(=O)CSCc1ccc(C)cc1)c1c(N)n(Cc2ccccc2)c(=O)[nH]c1=O` gave DT40 TDP1 no CPT inactive, TDP1 cell CPT inactive and ClpP mod inactive.
For O=C(c1cc2c(s1)-c1ccccc1S(=O)(=O)C2)N1CCN(Cc2ccccc2)CC1 the results were DT40 TDP1 no CPT 16.4µM, TDP1 cell CPT 18.4µM, TDP1 inh inactive and ClpP mod inactive.
Screening Cc1nnsc1S(=O)c1ccc(Cl)cc1 (stereo not drawn) returned DT40 TDP1 no CPT inconclusive, TDP1 cell CPT inconclusive and ClpP mod inactive.
CCN(C(=O)COC(=O)C12CC3CC(CC(NC(C)=O)(C3)C1)C2)C1CCCCC1 was read as DT40 TDP1 no CPT 20.6µM, TDP1 cell CPT inconclusive, TDP1 inh inactive[0.505 µM] and ClpP mod inactive.
`CC(=O)Nc1ccc(Nc2ncnc3c2c(-c2ccccc2)cn3-c2ccc(C)c(Cl)c2)cc1` gave DT40 TDP1 no CPT 8.2µM, TDP1 cell CPT 9.2µM, TDP1 inh inactive and ClpP mod inconclusive.
For CC(C)CN1CCc2nc(-c3ccccc3)c3c(c2CC1)COC(C)C3 (stereo not drawn) the results were TDP1 inh inactive[21 µM].
Cc1c(C(=O)N2CCCCCC2)c(S(=O)(=O)N(Cc2ccccc2)C(C)(C)C)c(C)n1C was read as DT40 TDP1 no CPT 21µM, TDP1 cell CPT inconclusive, TDP1 inh inactive and ClpP mod inactive.
For Nc1c(-c2ccccc2)cc[nH]c1=O the results were TDP1 inh inactive.
`O=C(NCc1cccnc1)/C(=C/c1ccc(-c2ccc(Cl)cc2)o1)S(=O)(=O)c1ccccc1` gave DT40 TDP1 no CPT 7.31µM, TDP1 cell CPT 5.17µM, TDP1 inh inactive and ClpP mod inactive.
`N#CC1=C(N)Oc2cc(N)ccc2C1c1cccnc1` (stereo not drawn) gave DT40 TDP1 no CPT 16.4µM, TDP1 cell CPT inconclusive, TDP1 inh inactive and ClpP mod inactive.
`COc1cc2c(cc1OC)C(c1ccccc1)N(C(=O)c1ccccc1)CC2` (stereo not drawn) gave DT40 TDP1 no CPT inconclusive, TDP1 cell CPT inconclusive and ClpP mod inactive.
For Cc1nn(C)cc1S(=O)(=O)Nc1cccc(Cl)c1 the results were DT40 TDP1 no CPT inactive, TDP1 cell CPT inactive and TDP1 inh inactive.
Screening O=C(OCc1nnc(-c2ccc(Cl)cc2)o1)c1ccc(O)cc1 returned DT40 TDP1 no CPT inactive, TDP1 cell CPT inactive and TDP1 inh inactive.
Cc1cccc(-n2ncc3c(NCc4ccco4)ncnc32)c1 was read as DT40 TDP1 no CPT 11.6µM, TDP1 cell CPT 13µM, TDP1 inh inactive and ClpP mod inconclusive.
Screening Cc1ccc2[nH]cc(C(=O)CCl)c2c1 returned DT40 TDP1 no CPT 4.1µM, TDP1 cell CPT 2.6µM, TDP1 inh inactive and ClpP mod inactive.
For CC(=O)c1ccc(Sc2nnc(C)s2)c([N+](=O)[O-])c1 the results were DT40 TDP1 no CPT inconclusive, TDP1 cell CPT inactive, TDP1 inh inactive and ClpP mod inactive.
Screening COc1ccc2c(c1)c[n+](C)c1c3cc(OC)c(OC)cc3ccc21 returned DT40 TDP1 no CPT 1.2µM, TDP1 cell CPT 1.2µM and ClpP mod inactive.
`CO[C@@H]1COC(=O)[C@@H](CCSC)NC(=O)C/C=C\[C@@H](C)COC(=O)CCC[C@H]1C` gave TDP1 inh inactive[21 µM].
`CCc1ccc(NS(=O)(=O)c2ccc(-c3cc(C)no3)cc2)cc1` gave DT40 TDP1 no CPT 13µM, TDP1 cell CPT 13µM, TDP1 inh inactive and ClpP mod inactive.
O=C(NCc1ccccn1)c1cc(-c2ccccc2)nc2ccccc12 was read as DT40 TDP1 no CPT inactive, TDP1 cell CPT inactive, TDP1 inh inactive and ClpP mod inactive.
`COc1ccc(Br)cc1S(=O)(=O)N(CC(=O)N1CCN(C)CC1)c1ccccc1` gave DT40 TDP1 no CPT inactive, TDP1 cell CPT inactive, TDP1 inh inactive and ClpP mod inactive.
CCC(=O)c1ccc(OCC(=O)NC2CCN(Cc3ccccc3)CC2)cc1 was read as DT40 TDP1 no CPT inactive, TDP1 cell CPT inactive, TDP1 inh inactive and ClpP mod inactive.
For Cc1cccc(-c2nnc(SCc3ccc(C#N)cc3)n2Cc2ccco2)c1 the results were DT40 TDP1 no CPT 23µM, TDP1 cell CPT inconclusive, TDP1 inh inactive and ClpP mod inactive.
CCC(=O)C1=C(c2ccc(F)cc2)N(C(=O)CC)n2cnnc2S1 was read as DT40 TDP1 no CPT 13µM, TDP1 cell CPT 18µM, TDP1 inh inactive and ClpP mod inactive.
COc1ccccc1/C=C/c1nc2ccccc2s1 was read as DT40 TDP1 no CPT inconclusive, TDP1 cell CPT inconclusive and ClpP mod inactive.
For CCOC(=O)c1c(NC(=O)c2cc(Cl)ccc2Cl)sc2c1CCCC2 the results were DT40 TDP1 no CPT inactive, TDP1 cell CPT inactive, TDP1 inh inactive[12.3 µM] and ClpP mod inactive.
CCN1CCN(Cc2c(O)ccc3c2O/C(=C\C=C\c2ccccc2)C3=O)CC1 was read as DT40 TDP1 no CPT 12µM, TDP1 cell CPT 26µM, TDP1 inh inactive and ClpP mod inactive.
For O=C(NCC(=O)N1CCN(c2ccccc2O)CC1)C1CCCCC1 the results were DT40 TDP1 no CPT inconclusive, TDP1 cell CPT 3.7µM, TDP1 inh inactive and ClpP mod inactive.
For Cc1nn(Cc2c(Cl)cccc2Cl)c(C)c1NC(=O)c1cn(-c2ccccc2)nc1-c1ccccc1 the results were DT40 TDP1 no CPT 4.61µM, TDP1 cell CPT 6.51µM, TDP1 inh inactive and ClpP mod inactive.

Screens (PubChem BioAssay)
